Experimental data published in PubChem BioAssay (NCI).
This is part of a sample that, as a whole, favours compounds with a hit. Of some 83,000 tested, about 20% had one in any assay.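 Compound tested at a single concentration for 48 hours in 96-well plates; a percent growth value below 10 was scored as active.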 Unmarked numbers belong to inactive results. Calls of active or inactive are those of the source.

Columns and labels:
Experiment in all cases: NCI-60 one-dose screen, 48 h (100 = growth as untreated, 0 = no growth, -100 = all killed)
Conditions in all cases: 10 µM unless noted
T-47D breast = test system: T-47D breast
BT-549 breast = test system: BT-549 breast
MDA-MB-435 melanoma = test system: MDA-MB-435 melanoma
SW-620 colon = test system: SW-620 colon
MCF7 breast = test system: MCF7 breast
HCT-116 colon = test system: HCT-116 colon
HCC-2998 colon = test system: HCC-2998 colon
KM12 colon = test system: KM12 colon

SMILES | growth (T-47D breast) | growth (BT-549 breast) | growth (MDA-MB-435 melanoma) | growth (SW-620 colon) | growth (MCF7 breast) | growth (HCT-116 colon) | growth (HCC-2998 colon) | growth (KM12 colon)
CC(=O)O.[In] | 103% | 105% | 102% | 106% | 108% | 106% | 108% | 104%
Cc1nc2ccccc2c(=O)n1-c1cccc(OCc2cn(-c3cccc(O)c3)nn2)c1 | 68.4% | 99.8% | 108% | 104% | 94.3% | 95.2% | 103% | 95.2%
CCCCCCC(C)N(CC(C)(C)O)C(=O)c1ccc([N+](=O)[O-])cc1 (stereo unspecified) | 88.2% | 99% | 104% | 95.8% | 97.6% | 91.3% | 115% | 103%
CC1=C(C)C(=O)C(C(C)C2=C(C)C(=O)C(C)=C(C)C2=O)=C(C)C1=O | 91.6% | 83.5% | 98.1% | 107% | 102% | 71.2% | 23.4% | 88.8%
O=S(=O)(O)c1ccc2c(c1)Sc1cc(S(=O)(=O)O)ccc1O2 | 110% | 127% | 92.6% | 104% | 106% | 106% | 102% | 108%
Cc1cc2c(-c3nc4ccccc4[nH]3)c(O)c(O)cc2c(O)c1-c1c(C)cc2c(-c3nc4ccccc4[nH]3)c(O)c(O)cc2c1O | -16.7% (active) | -6.04% (active) | 23.3% | 23.4% | 5.3% (active) | 7.37% (active) | 19.5% | -38.6% (active)
O=C(OCC1CC2(Cl)C(Cl)=C(Cl)C1(Cl)C2(Cl)Cl)C1C(C(=O)OCC2CC3(Cl)C(Cl)=C(Cl)C2(Cl)C3(Cl)Cl)C2(Cl)C(Cl)=C(Cl)C1(Cl)C2(Cl)Cl (stereo unspecified) | 105% | 97.5% | 106% | 107% | 96.9% | 101% | 102% | 101%
CC(C)OCC1CO1 (stereo unspecified) | 104% | 106% | 102% | 96.4% | 99.6% | 100% | 120% | 98.3%
CC[C@H](Nc1ncnc2nc[nH]c12)c1nc2cccc(NCc3ccc(C(=O)NO)o3)c2c(=O)n1-c1ccccc1 | 80.8% | 86% | 105% | 107% | 91.4% | 96.9% | 104% | 103%
COc1ccc(OC)c(Cn2cc3c(c2)-c2oncc2CC3)c1 | 36.1% | 33.3% | -40.1% (active) | 22.4% | 8.44% (active) | 16.8% | 66.6% | 28.9%
O=C1C(Cl)=C(SC2=NCCN2)C(=O)c2ccccc21 | 49.7% | 90.3% | 62.7% | 95.6% | 61.1% | 65% | 106% | 75.5%
Nc1ccc(N=Nc2ccccc2)c2cc(S(=O)(=O)O)ccc12 | 97% | 114% | 108% | 106% | 86.5% | 104% | 103% | 103%
CC1(C)C(O)NC(Cl)=C(C#N)C1(C#N)C#N (stereo unspecified) | 106% | 104% | 113% | 102% | 107% | 101% | 90.4% | 112%
O=C(/C=C1\C(=O)N(Cc2ccc([N+](=O)[O-])cc2)c2ccccc21)c1ccc(OCCN2CCCC2)cc1 | 56.3% | 81.5% | 48.2% | 18.7% | 22.3% | 12.2% | 101% | 90.1%
O=C1C=C(OCC=C(C(F)(F)F)C(F)(F)F)c2ccccc2C1=O | -68.9% (active) | 39% | -40.2% (active) | -34.9% (active) | -76.8% (active) | -33.3% (active) | -12.1% (active) | 43.3%
COc1ccc(Cn2cc3c(c2-c2ccc(OC)cc2)CCc2cnoc2-3)cc1 | 38.7% | 30.3% | -29.7% (active) | 22.6% | 4.23% (active) | 4.82% (active) | -30.2% (active) | 5.5% (active)

SMILES | growth (T-47D breast) | growth (BT-549 breast) | growth (MDA-MB-435 melanoma) | growth (SW-620 colon) | growth (MCF7 breast) | growth (HCT-116 colon) | growth (HCC-2998 colon) | growth (KM12 colon)
CCCNC(=O)Oc1ccc(/C(=C(/C)Cc2ccc(OC)cc2)c2ccc(OCCN3CCCCC3)cc2)cc1 | 45.4% | 92.9% | 92.5% | 90.4% | 31.8% | 73% | 84.6% | 94%
COc1ccc(C2=C/C(=C\c3ccc(Cl)cc3)C(=O)NN2C(=S)NN)cc1 | 76.6% | 101% | 109% | 99.4% | 75.3% | 94.9% | 109% | 100%
CC(=N\N=C(N)N)/C(=N/N=C(N)N)c1ccccc1 | 60.8% | 88% | 103% | 86.3% | 18.9% | 80.4% | 73.8% | 70.4%
CCC(CCCN1C(=O)c2ccccc2C1=O)Nc1cc(OC)cc2c(C)ccnc12 (stereo unspecified) | 85.9% | 78.7% | 99.2% | 85.6% | 91.5% | 98% | 69% | 102%
CCOC(=O)c1cc(C(=O)c2ccc(Br)cc2)n2cc(C)cc(C)c12 | 80.3% | 79% | 102% | 103% | 90% | 75.3% | 102% | 98.9%
N=C(c1ccccc1)N(Cc1ccccc1)Cc1ccccc1 | 94.8% | 93.2% | 77.6% | 89.4% | 87.5% | 57.3% | 106% | 101%
CC([C@H]1CC=C2C3CCC4=C[C@@H](N(C)C)CC[C@]4(C)C3CC[C@@]21C)N(C)C (stereo partly specified) | 29.1% | 90.5% | -67.5% (active) | 9.89% (active) | 34.9% | -57% (active) | 49.6% | 30.6%
CC(C)CSc1nc(-c2ccc(F)cc2)c(C#N)c(N2CCCCC2)n1 | 91.2% | 88.9% | 98.6% | 97.8% | 83% | 89.5% | 104% | 86.1%
COC(=O)C(N)CC(C)C (stereo unspecified) | 92% | 97.9% | 106% | 103% | 98.3% | 93.5% | 111% | 93.8%
CCCCCSc1ccc2nc(NC(=O)OCCC)sc2c1 | 38.1% | 34.2% | -40.5% (active) | 22.9% | 14.3% | 25.3% | 74% | 24.9%
Nc1nc2c(c3ncncc13)C(c1cccc(C(F)(F)F)c1)Cc1ncncc1-2 (stereo unspecified) | 37.9% | 30.1% | -24.7% (active) | 28.9% | 19.2% | 18.5% | 64.3% | 28.9%
c1cc(C2CCCCC2)ccc1OCCCCCCN1CCNCC1 | 22.8% | 83% | 42.1% | -37.7% (active) | -31.3% (active) | -61.7% (active) | 12.9% | 6.42% (active)
CCC1(CC)C(OC)NC(Br)=C(C#N)C1(C#N)C(N)=O (stereo unspecified) | 113% | 104% | 107% | 101% | 110% | 110% | 121% | 103%
c1ccc(-c2cn3ccnc3c(-c3ccc4ncn(C5CCCCC5)c4c3)n2)cc1 | -11.1% (active) | 42.9% | 71.3% | 90.9% | 62% | 40.5% | 103% | 51%
CCCNC(=O)Oc1ccc(/C(=C(/CC)Cc2ccccc2)c2ccc(OCCN(CC)CC)cc2)cc1 | 34.1% | 97.4% | 87.8% | 70.9% | 26.3% | 49.1% | 50% | 69.2%
CC(=O)/C(=C\c1c(-c2ccccc2)[nH]c2ccccc12)S(=O)(=O)c1ccccc1 | 13% | 16.9% | 5.41% (active) | 12.1% | 10.1% | 9.03% (active) | 4.79% (active) | -10.1% (active)
